Source: PubChem BioAssay (NCATS)
Inconclusive results are not listed. Where a call stands in place of a potency, no number is given. Unmarked numbers belong to inactive results. The source made the active and inactive calls. The call rests on the fitted dose curve; in most records, active means well fitted inhibition curve with a large enough effect; inconclusive means small, poorly fitted or top-dose-only effect; inactive means no such curve, though single readings can be large or run the other way. Where a SMILES comes first, the peptide text is derived from it. [ ]: non-standard residue; d: D form.

Assays:
[1] = system: Zika virus NS2B-NS3 protease (unlinked complex); assay: Primary screen GU Rhodamine qHTS for Zika virus inhibitors: Unlinked NS2B-NS3 protease assay (AID 1347159); further: nearly all actives have a fitted effect of over 60% in size
In short: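 In dose–response format, inhibition of unlinked protease (25 nM) was measured with 1.5 microM bis-peptide Rhodamine110 substrate. Aprotinin served as the intraplate control.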

[2] = system: Zika virus NS2B-NS3 protease (linked construct); assay: Primary screen NINDS Rhodamine qHTS for Zika virus inhibitors (AID 1347160); further: nearly all actives have a fitted effect of over 55% in size
In short: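 Each compound, titrated, sat 15 min with 25 nM linked protease before 1.5 microM Rhodamine110 substrate went in. Fluorescence gain over the next 15 min, in pH 8.0 Tris with Tween 20, gave Hill-fitted curves.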

SMILES | Potency [1] | Potency [2] | activity change, negative = inhibition [1] | activity change, negative = inhibition [2]
CC(C)c1nc(N(C)S(C)(=O)=O)nc(-c2ccc(F)cc2)c1/C=C/[C@@H](O)C[C@@H](O)CC(=O)O | inactive | inactive | – | –
CCn1nnnc1NCc1ccc(C(C)C)cc1 | inactive | inactive | – | –
C=C(C(=O)OC)C1CCC2(C)C(O[C@@H]3O[C@H](CO)[C@@H](O)[C@H](O)[C@H]3O)CC(=O)C(C)C2C1O (some centres undefined) | inactive | inactive | – | –
C=C1CC[C@@H]2[C@](C)(CO[C@@H]3O[C@H](CO)[C@@H](O)[C@H](O)[C@H]3O)CCC[C@@]2(C)[C@@H]1CCC1=CCOC1=O | inactive | inactive | – | –
O=C(c1ccccn1)c1cnn2c(-c3ccncc3)ccnc12 | inactive | inactive | – | –
CC(C)(O)C1=CCC23COC(C2)C(O)(C(=O)O)CCC13 (centres undefined) | inactive | inactive | – | –
CNC(=O)COC(=O)NCCC1CCN(c2cccc(C)n2)CC1 | inactive | inactive | – | –
CC(C)NC[C@H](O)COc1ccc(CCOCC2CC2)cc1 | inactive | inactive | – | –
CC(=O)N[C@H](Cc1ccc(O)cc1)C(=O)N[C@H](CCCN=C(N)N)C(=O)N[C@H](Cc1ccccc1)C(N)=O (Ac-[dY]-[dR]-[dF]-NH2) | inactive | inactive | – | –
CC1=CC[C@]2(C(=O)O[C@@H]3O[C@H](CO[C@@H]4O[C@H](CO)[C@@H](O[C@@H]5O[C@@H](C)[C@H](O)[C@@H](O)[C@H]5O)[C@H](O)[C@H]4O)[C@@H](O)[C@H](O)[C@H]3O)CC[C@]3(C)C(CCC4[C@@]5(C)C[C@@H](O)[C@H](O)[C@@](C)(CO)C5CC[C@]43C)C2C1C (some centres undefined) | inactive | inactive | – | –
COC(=O)C1=CO[C@@H](O[C@@H]2O[C@H](CO)[C@@H](O)[C@H](O)[C@H]2O)[C@@H]2[C@@](C)(O)[C@@H](O)C[C@]12O | inactive | inactive | – | –
C=C1C(O[C@@H]2O[C@H](CO)[C@@H](O)[C@H](O)[C@@H]2O)CC2C(C)(C)C(O)CCC2(C)C1CC/C(C)=C\CO (some centres undefined) | inactive | inactive | – | –
Cc1ncc([N+](=O)[O-])n1CC(O)CN1CCOCC1 (centres undefined) | inactive | inactive | – | –
Cc1ccc(C(=O)Nc2ccc(Oc3cc4cnn(C)c4cc3-c3cn[nH]c3)c(F)c2)c(=O)n1-c1ccc(F)cc1 | inactive | inactive | – | –
OCC1=CC[C@@H]2C=CO[C@@H](O[C@@H]3O[C@H](CO)[C@@H](O)[C@H](O)[C@H]3O)[C@H]12 | inactive | inactive | – | –
COC(=O)[C@@H]1C2CC3c4[nH]c5ccccc5c4CCN3CC2CC[C@@H]1O (some centres undefined) | inactive | inactive | – | –
COc1cc(NC(=O)c2ccccn2)ccc1Cl | inactive | inactive | – | –
C[C@@]12C[C@]3(O)O[C@H](O1)[C@]1(COC(=O)c4ccccc4)[C@H]3C[C@@]12O[C@@H]1O[C@H](COC(=O)c2ccccc2)[C@@H](O)[C@H](O)[C@H]1O | inactive | inactive | – | –
O=c1c2ccccc2nc2n1CCC2O (centres undefined) | inactive | inactive | – | –
CCC(=O)O[C@]1(C(=O)CCl)[C@@H](C)C[C@H]2[C@@H]3C[C@H](F)C4=CC(=O)C=C[C@]4(C)[C@@]3(F)[C@@H](O)C[C@@]21C | inactive | inactive | – | –
C[C@@H](OC(=O)/C=C/c1ccc(O)cc1)C1=C[C@]2(C=C[C@@H]3C(C(=O)O)=CO[C@@H](O[C@@H]4O[C@H](CO[C@@H]5O[C@H](CO)[C@@H](O)[C@H](O)[C@H]5O)[C@@H](O)[C@H](O)[C@H]4O)[C@@H]32)OC1=O | inactive | inactive | – | –
C[C@@H]1CC[C@]2(C)C3(C)CC[C@@]2(OC3=O)[C@@]12C[C@H](c1ccoc1)OC2=O | inactive | inactive | – | –
Cn1c(=O)c2nc(/C=C/c3cccc(Cl)c3)n(C)c2n(C)c1=O | inactive | inactive | – | –
COc1cc2c(Nc3ccc(Cl)c(Cl)c3F)ncnc2cc1OCC1C[C@@H]2CN(C)C[C@@H]2C1 (some centres undefined) | inactive | inactive | – | –
CC1(C)CC2C3=CCC4C5(C)CCC(OC6OC(C(=O)O)C(O)C(O)C6OC6OC(CO)C(O)C(O)C6OC6OC(CO)C(O)C(O)C6O)C(C)(CO)C5CCC4(C)C3(C)CCC2(C)C(OC2OCC(O)C(OC3OC(CO)C(O)C(O)C3O)C2O)C1O (centres undefined) | – | – | 8.97% [at 19.1 µM] | -17% [at 10.7 µM]
COc1cc(/C=C/C(=O)OC[C@H]2O[C@H](O[C@]3(CO)O[C@H](CO)[C@@H](O)[C@@H]3O)[C@H](O)[C@@H](O)[C@@H]2O)cc(OC)c1O | inactive | inactive | – | –
CC(=O)[C@@H]1CC[C@]2(C(=O)O)CC[C@]3(C)C(CCC4[C@@]5(C)CC[C@H](O)C(C)(C)C5CC[C@]43C)C12 (some centres undefined) | inactive | inactive | – | –
